A short description of the assay: blockers of AIP-driven agr signalling in S. aureus – RNAIII-GFP reporter, flow cytometry, primary screen (AID 527).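 Also: 0% = AIP-stimulated control and 100% = unstimulated bacteria without AIP.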 The conditions noted are these: S. aureus RN6390 RNAIII-GFP reporter, AIP-induced, flow cytometry 3 h, at 2 µM, stronger effect = higher value.
The mark [1] stands for this setting: measured here: inhibition of GFP MFI.

Each structure is given as a SMILES string. The whole screen tested about 24,000 compounds, of which about 65 (0.3%) were called active.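 The calls were made as follows: active = share of bacteria positive for the green fluorescent reporter and its mean brightness both inhibited by 50% or more; inactive = the rest, inconclusive results apart.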 The entries come from a sample that favours actives as a whole.

Among the data in PubChem BioAssay AID527 (NMMLSC, 2006) are inhibition values, retold here.

As a reminder, the inhibition is the drop in the measured response relative to a control, in per cent. With `COc1cc2[nH]c(=S)n(CCN3CCCCC3C)c(=O)c2cc1OC` (stereo not drawn), the inhibition was 2.3% (inactive). Besides, the inhibition under setting [1] is 17.7%.
On the same counts, the results for `Cc1ccc(CNC(=O)C2CCCN(S(C)(=O)=O)C2)cc1` (stereo not drawn) are 0.6% (inactive) and 10%.
Taken in the same sequence, the figures for `O=C(O)C1C2C=CC(C2)C1C(=O)N1CCN(CCO)CC1` (stereo not drawn) were -0.3% (inactive) and -23.2%.
With `CSC1=NCCN1C(=O)c1ccc(S(=O)(=O)N2CCOCC2)cc1`, the inhibition was -5.9% (inactive). Further, the inhibition under setting [1] came to -16.9%.
Consider `O=C(CN1C(=O)CSc2ncccc21)N1CCOCC1`, for which the inhibition is -5.1% (inactive). In addition, the inhibition under setting [1] stood at -14.2%.
`CCN(CC)S(=O)(=O)c1ccc2[nH]cc(C(=O)NCCc3ccccc3)c(=O)c2c1`: the inhibition is -0.1% (inactive). Moreover, under setting [1], the inhibition was -2.7%.
In the case of `Clc1ccc(Cc2nn3c(-c4ccncc4)nnc3s2)cc1`, the inhibition was 0.3% (inactive). Besides, the inhibition under setting [1] is 5.4%.
Taken in the same sequence, the figures for `COC(=O)c1ccc(CN(c2ccccc2OC)S(=O)(=O)c2cccs2)o1` were -0.8% (inactive) and -15.8%.
Taken in the same sequence, the figures for `CCCCC(CC)C(=O)Nc1ccc(Cl)cn1` (stereo not drawn) were 0.6% (inactive) and 18.7%.
Turning to `COc1ccc(-c2c(C)nn3c(N4CCC(C(=O)N5CCCCC5)CC4)cc(C)nc23)cc1OC`, the inhibition is -3.5% (inactive). In addition, under setting [1], the inhibition is -8.8%.
Taken in the same sequence, the figures for `CCOC(=O)CSc1nnc(CNC(=O)c2cccs2)n1-c1cc(OC)ccc1OC` were 1.2% (inactive) and 29.5%.
Regarding `O=C(CCS(=O)(=O)Cc1ccccc1F)NCCCN1CCCCC1`, the inhibition is -1.8% (inactive). The inhibition under setting [1] stood at -2.4%.
On the same counts, the results for `COC(=O)c1ccc(NC(=O)CSc2nnc(Cc3cccn3C)n2-c2ccc(F)cc2)cc1` are 0.7% (inactive) and 2.8%.
On the same counts, the results for `Cc1ccc(-c2nc(CS(=O)CC(=O)N3CCN(c4ncccn4)CC3)c(C)o2)cc1` (stereo not drawn) are -2.1% (inactive) and -1.4%.
For `COc1ccc(S(=O)(=O)Nc2ccc(S(=O)(=O)N3CCCCC3)cc2)cc1OC`, the inhibition was -3.8% (inactive). Besides, the inhibition under setting [1] was -10.7%.
Turning to `Nc1scc(-c2ccncc2)c1Cl`, the inhibition is 0.4% (inactive). Also, the inhibition under setting [1] is 15.1%.
On the same counts, the results for `O=C(CN1C(=O)CCS(=O)(=O)c2ccccc21)NCc1ccc(F)cc1` are -1.6% (inactive) and -8.2%.
Taken in the same sequence, the figures for `CCOC(=O)N1CCN(C(=O)c2ccc3nc4cc(Cl)ccc4c(=O)n3c2)CC1` were 0.6% (inactive) and 4.6%.
As for `Cc1ccc(C(c2sc3nc(C)nn3c2O)N2CCN(c3ccc(F)cc3)CC2)cc1` (stereo not drawn), the inhibition is 1.8% (inactive). Moreover, the inhibition under setting [1] is -4.2%.
On the same counts, the results for `CCC(=O)c1ccc(OCC(O)CN2C(=O)NC(C)(C)C2=O)cc1` (stereo not drawn) are -0.8% (inactive) and -2.7%.
With `CCN(CC)CCNC(=O)Cn1cnc2sc(C)c(S(=O)(=O)N3CCOCC3)c2c1=O`, the inhibition was -4.4% (inactive). Further, the inhibition under setting [1] is -7.2%.
On the same counts, the results for `CCOc1ccc(Cn2nnc(C(=O)Nc3ccc(OC)cc3OC)c2N)cc1` are -0.3% (inactive) and -4.3%.
Consider `O=C(NCc1ccc2c(c1)OCO2)C1CCCN(S(=O)(=O)c2cccs2)C1` (stereo not drawn), for which the inhibition is 16.2% (inactive). Moreover, under setting [1], the inhibition worked out at 44.2%.
On the same counts, the results for `COc1ccc(C(=O)NCc2cn3ccccc3n2)cc1` are -9.5% (inactive) and -17.4%.
